Compound activity deposited in PubChem by National Center for Advancing Translational Sciences (NCATS).
Lassa entry inh – Lassa virus entry inhibition. Lassa virus pseudotype entry inhibition, cell reporter. Potency, µM (series often up to 37.9 µM), for the others: at the highest dose activity change, negative = inhibition, actives largely listed as inhibitors. 300,000 compounds, 1.2% hits. AID 540256; calls by dose curve; tested in HEK293 cells; also: potency is read from the fitted curve at half-maximal effect; % is scaled to controls: 0 for no effect and ±100 for the full control effect; nearly all actives have a fitted effect of over 50% in size
MARV entry inh – inhibitors of Marburg virus binding or cell entry; Marburg virus pseudotyped entry inhibition, cell reporter; 300,000 compounds, 1.8% hits; Potency, µM (top dose mostly 37.8 µM), for the others: at the top dose activity change, negative = inhibition, most hits filed as inhibitors; AID 540276; calls by dose curve; tested in HEK293 cells; also: potency is read from the fitted curve at half-maximal effect; % is scaled to controls: 0 for no effect and ±100 for the full control effect
Pf growth 48h – P. falciparum growth inhibition at 48 hours (one generation); P. falciparum luciferase growth in erythrocytes, 48 h; Potency, µM (series often up to 28.7 µM), without a hit: at the top dose activity change, negative = inhibition, usual class: inhibitors; 310,000 compounds, 5.9% hits; also: potency is read from the fitted curve at half-maximal effect; % is scaled to controls: 0 for no effect and ±100 for the full control effect
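Luminescence readout; reporter = integrated firefly luciferase in P. falciparum. RBC culture at 2% hematocrit, 0.1% parasitemia final, 37 C/5% CO2; decreased signal taken as growth inhibition.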
Pf growth 96h – inhibits malaria parasite growth, 96 h. P. falciparum luciferase reporter growth, 96 h. Potency, µM (doses to about 28.7 µM), for inactives: at the top dose activity change, negative = inhibition, usual class: inhibitors. 320,000 compounds, 6.9% hits. AID 504834; also: potency is read from the fitted curve at half-maximal effect; % is scaled to controls: 0 for no effect and ±100 for the full control effect
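Compounds incubated with erythrocytes infected by luciferase-expressing P. falciparum (2% hematocrit, 0.05% parasitemia final) for 96 hours, 37 C in 5% CO2. Growth inhibition scored as decreased luciferase luminescence.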
CHX counter-1 – affects cycloheximide protein synthesis inhibition readout, counter-screen | cell reporter, cycloheximide protein synthesis inhibition counterscreen | max response, % | 300,000 compounds, 12% hits | AID 2314; in the data active = max response mostly above about 13%, no sharp cut-off; inactive = mostly below about 14%; also: read at 38.3 µM for the half of the compounds with a filed dose; 0% is about no effect
Shiga toxin inh – blocks Shiga toxin action in Vero cells. Vero cells, Shiga toxin protein synthesis inhibition reporter. inhibition, % at 38.7 µM. 290,000 compounds, 9.2% hits; in the data active = inhibition mostly above about 28%, no sharp cut-off; inactive = mostly below about 43%; also: 0% is about no effect
CHX counter-2 – affects protein synthesis reporter in cycloheximide counter-screen; shares compounds with Shiga toxin inh; Cycloheximide counterscreen, protein synthesis reporter, Shiga toxin assay; Potency, µM (doses to about 38.3 µM), inactives show at the highest dose activity (activation), most hits filed as activators; 510 compounds, 3% hits; AID 2318; calls by dose curve; also: potency is read from the fitted curve at half-maximal effect; 0% is about no effect
* marks the source's active call; other numbers are inactive results; u = inconclusive; x = no result given; ! = not active in a repeat; [ ] = another dose, or the depositor's remark. An excerpt weighted towards active compounds, which were near 19% of everything screened. Unless noted, calls follow the shape of the dose curve; as a rule, active = well fitted inhibition curve with a large enough effect; inconclusive = small, poorly fitted or top-dose-only effect, or another doubt; inactive = no such curve, though single readings can be large or run the other way.

SMILES | Lassa entry inh | MARV entry inh | Pf growth 48h | Pf growth 96h | CHX counter-1 | Shiga toxin inh | CHX counter-2
CC(C)=CCc1c(O)c(CC=C(C)C)c2c(c1O)C(=O)CC(c1ccc(O)cc1)O2 (stereo unspecified) | x | x | u | 79% | 2 | 17 | x
CC(C)CCNC(=O)CN(C(=O)Cn1nnc(-c2ccccc2F)n1)c1cccc2c1CCCC2 | -2% | 8% | -16% | 0% | 1 | -4 | x
CC(=O)Nc1nc(NC(=O)C(Cl)(Cl)Cl)n(-c2ccccc2)n1 | 2% | 8% | 37% | 15% | -2 | 1 | x
COCCCNC(=O)c1ccc(N2CCCC2)c(NS(=O)(=O)c2ccc(C)cc2)c1 | 3% | -25% | u | 10% | 11 | 44 | x
COc1ccc2nc(SCC(=O)Nc3ccc4c(c3)CCC4)[nH]c2c1 | u | -35% | 13% | 22% | 5 | 42* | 0%
Cc1ccc(C(=O)NCCCN2CCOCC2)cc1N1CCCC1=O | u | 1%[46.1 µM] | -1% | 1% | -3 | 14 | x
OCCN(CC#CCC(O)(c1ccccc1)C1CCCC1)CCO (stereo unspecified) | -14% | 20% | 7% | 17% | -1 | -8 | x
CC(C)c1ccccc1NC(=O)c1ccco1 | 7% | -5% | -10% | 6% | 2 | 58* | u
COc1ccccc1NC(=O)c1ccc(NC(=O)c2ccco2)cc1 | u | u | u | -1% | 6 | 43* | 3%
O=C(O)C/C(=C\c1cc(Br)cs1)c1nc2ccccc2o1 | 18%[46.1 µM] | 20%[46.1 µM] | 48% | 57% | 10 | 40* | 3%
CCn1cc(C(=O)Nc2cccc(C(=O)OC)c2)c(=O)c2ccc(C)nc21 | -2% | 0% | 14% | u | 0 | -20 | x
NC(=O)C1CCN(C(=O)CCC(=O)N2CCOc3ccc(Cl)cc32)CC1 | x | x | 11% | u | -1 | 2 | x
C=CCc1cc(C)ccc1OCC(O)CN1CCN(c2ccccc2)CC1 (stereo unspecified) | 18% | -23% | -52% | -1% | -2 | 33* | 0%
c1csc(-c2nnc(N3CCOCC3)c3ccccc23)c1 | -11% | -1%[46.1 µM] | -13% | -1% | 2 | -9 | x
O=S(=O)(c1ccccc1)c1cnc(-c2cccnc2)nc1-c1ccc(Cl)cc1Cl | -14% | -2% | u | u | -3 | -16 | x
CCCCC(=O)NC(=O)NC(c1ccccc1)c1ccccc1 | x | x | u | u | 1 | 8 | x
Cc1ccc2nc(-c3ccccc3)cc(C(=O)NCC3CCCO3)c2c1 (stereo unspecified) | -6% | u | 7% | 2% | 10 | 40* | 1%
Cc1cc(N2CCCCCC2)nc(-c2ccccc2O)n1 | u | u | -26% | x | 4 | 59* | 2%
CSc1nc(SCCO)c2sc3nc(-c4ccco4)c4c(c3c2n1)CC(C)(C)OC4 | 0% | 21% | u | u | -5 | 81* | -2%
CC(=O)Nc1cccc(C(=O)OCC(=O)NC(=O)c2ccccc2)c1 | u | 1%[46.1 µM] | 36% | 40% | x | x | x
CCCn1c(C)cc(/C=C(\C#N)C(=O)OCC(=O)Nc2ccc(OC)c(Cl)c2)c1C | -9% | -22% | 7% | u | 12 | 61* | 4%
CCOc1ccc2nc(SCC(=O)NC3CCCCC3)[nH]c2c1 | 1%[46.1 µM] | 10µM* | 15% | 7% | -3 | 44* | -1%
O=C(NCCCCNC(=O)c1cccs1)c1cccs1 | 13% | u | 0% | u | -4 | -3 | x
COc1ccc(NC(=O)c2ccccc2[N+](=O)[O-])cc1 | 12% | 6% | 33% | u | 5 | 40* | 5%
Cc1cc(=O)oc2cc(OCC(=O)NCCCN3CCCC3=O)ccc12 | x | x | -2% | 7% | 1 | 20 | x
SMILES | Lassa entry inh | MARV entry inh | Pf growth 48h | Pf growth 96h | CHX counter-1 | Shiga toxin inh | CHX counter-2
Cc1nnc(N2C(=O)C(=O)/C(=C(/O)c3ccc4c(c3)OCCO4)C2c2ccc([N+](=O)[O-])cc2)s1 (stereo unspecified) | x | x | -5% | u | 8 | 44* | -1%
O=C(CSc1nnc(-c2ccccn2)o1)Nc1ccccc1C(F)(F)F | -14%[46.1 µM] | u | 94% | 2% | 6 | 63* | 4%
CCCOC(=O)c1ccc(NC(=O)C(=O)NCCN(CC)CC)cc1 | x | x | 14% | 34% | 1 | 33 | x
O=C(Nc1ccccc1C(=O)Nc1ccccn1)c1ccc([N+](=O)[O-])cc1 | -26% | -30% | 5% | u | -3 | 11 | x
CC(=O)c1ccc2noc(-c3ccc(F)cc3)c2c1 | 10% | 5%[46.1 µM] | 4% | -10% | 13 | 52* | 2%
Cc1ccc(-c2noc(CNS(=O)(=O)c3ccc(F)cc3)n2)cc1 | 0%[46.1 µM] | u | x | x | x | x | x
Cc1ccc(C(=O)Nc2ccc(-c3nc4ccccc4s3)c(O)c2)c(C)c1 | 19%[46.1 µM] | x | x | x | x | x | x
CC12CCC(=O)N1C(C(=O)Nc1cc(Cl)ccc1N1CCOCC1)CS2 (stereo unspecified) | 14% | 3% | u | u | 1 | -13 | x
CCOC(=O)c1c(C)[nH]c(C2=NNC(=NC3CC3)SC2)c1C | x | x | 39% | -33% | 10 | 32* | 0.05µM*
Cc1nc(-c2cccc(C(F)(F)F)c2)sc1C(=O)O | -2% | u | 13% | 31% | 11 | 58* | 5%
CC(=O)c1ccc(NC(=O)C(C)Sc2nnc(C3CCCCC3)o2)cc1 (stereo unspecified) | x | x | 27% | u | 6 | 47* | -2%
CC1CCC/C=C/C2CC(O)CC2C(O)/C=C/C(=O)O1 (stereo unspecified) | u | 0.4µM* | x | u | 5 | 41* | -7%
COc1ccc(NC(=O)c2cccnc2Nc2ccc(OC)cc2)cc1 | 3% | 4% | -20% | u | 5 | 42* | 1%
CC(C)NS(=O)(=O)c1ccc(OCC(=O)Nc2ccccc2F)cc1 | -23% | 6% | 11% | 24% | 7 | 34* | 8%
C[C@]12CC[C@@H](O)CC1=CC(=O)C1C2CC[C@]2(C)C(=O)CCC12 (stereo partly specified) | -9% | -11% | x | x | x | x | x
Cn1c(-[n+]2c(-c3ccccc3)cc(-c3ccccc3)cc2-c2ccccc2)nc2cc([N+](=O)[O-])ccc21 | 2% | u | 13µM* | 3.3µM* | 12 | 42* | -3%
O=C1/C(=C\c2ccco2)SC(=S)N1C1CCCCC1 | x | x | 24% | u | -4 | x | x
COc1ccc(N(C)C(=O)C2CCCN2S(=O)(=O)c2cccc3nsnc23)cc1 (stereo unspecified) | x | x | -3% | 11% | -2 | -4 | x
